Assay results from PubChem BioAssay AID1347076 (National Center for Advancing Translational Sciences (NCATS), 2019).
The whole screen tested about 400,000 compounds, of which about 13,000 (3.2%) were called active. Where a call stands in place of a potency, no number is given. Not shown: some 18% with an inconclusive outcome. The call rests on the fitted dose curve; in most records, active means well fitted cell-killing curve with a large enough effect; inconclusive means small, poorly fitted or top-dose-only effect, or effect the other way; inactive means flat fitted curve, though single readings scatter. This excerpt belongs to a sample that is enriched for actives.

assay: qHTS assay for MDR1-selective chemotherapeutics: Primary screen using the drug-selected MDR subline cells KB-V1; details: KB-V1 MDR cells viability, CellTiter-Glo, 72 h; series mostly up to 46.1 µM; further: nearly all actives have a fitted effect of over 60% in size
How it was run: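 Cytotoxicity toward P-gp-expressing KB-V1 cells was determined as loss of CellTiter-Glo luminescence after 72 h at 37 degrees C. Compounds were tested in quantitative HTS format across a concentration range, with curves fitted to normalized data.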
Potency means the concentration at half of the fitted maximal effect.

Row | SMILES | Potency
1 | CC1(C(=O)NS(=O)(=O)c2ccc(Cl)cc2)CCN1C(=O)CC1CCCC1 (configuration not stated) | inactive
2 | COc1ccc(COC(=O)NC(C(=O)O)c2ccccc2)cc1 (configuration not stated) | inactive
3 | O=C(NCCO)c1cccc(-c2cccc3nccn23)c1 | inactive
4 | CCOC(=O)C1C(c2ccc(O)cc2)NC(=O)NC1(O)C(F)(F)F (configuration not stated) | inactive
5 | COc1ccc(COC[C@H](CC(C)C)N2CCN(C(=O)c3cccc(C(F)(F)F)c3)CCC2=O)cc1 | inactive
6 | CC(C)Nc1ncnc2c1ncn2[C@H]1CN(Cc2ccncc2)C[C@@H](CO)O1 | inactive
7 | CC(C)OC(=O)CC(=O)CC(O)c1cccc([N+](=O)[O-])c1 (configuration not stated) | inactive
8 | O=C(N/N=C\c1ccc(Br)cc1)c1ccc(Cn2cccn2)o1 | 11.6 µM (active)
9 | O=C(c1cc(-c2ccc(F)cc2)on1)N1CCN(c2ccc(F)cc2)CC1 | inactive
10 | COc1ccc(C)cc1NC(=O)NCc1ccccn1 | inactive
11 | CCOC(=O)C1=C(c2ccccc2)Nc2ncnn2C1c1ccc(Cl)cc1 (configuration not stated) | inactive
12 | CSc1ccc(S(=O)(=O)NCc2ccc(Cl)cc2)cc1 | 23.1 µM (active)
13 | CC1CCCC(NC(=O)COC(=O)c2ccccc2C(=O)N(C)C2CCCCC2)C1C (configuration not stated) | inactive
14 | C/C(=N\Nc1ncc(Cl)cc1Cl)c1ccc(S(=O)(=O)NCc2ccco2)cc1 | 2.06 µM (active)
15 | CCOCCn1ccc2c(OCC(=O)NCc3ccc(C)cc3)cccc2c1=O | inactive
16 | COc1cc2[nH]c(O)c(C=O)c2cc1OC | inactive
17 | Cc1cc2c3ccccc3[nH]c(=O)n2n1 | inactive
18 | CCCc1nc2ccccc2c(=O)n1NC(=O)c1c(O)c2ccccc2[nH]c1=O | 7.31 µM (active)
19 | Cc1c(C(=O)Nc2ccccc2)sc2nc3n(c(=O)c12)CCCCC3 | inactive
20 | O=C(C1CCCO1)N1CCN(C(=O)C23CC4CC(CC(C4)C2)C3)CC1 (configuration not stated) | inactive
21 | Cn1cccc1/C=N/NC(=O)c1ccc(OC(F)(F)C(F)F)cc1 | inactive
22 | C#CCNC(=O)C[C@@H]1C[C@@]2(C(=O)OCC)CCCC=C2N(Cc2ccco2)C1=O | inactive
23 | COc1ccc(N2CCN(C(=O)c3ccc4c(Cl)c5c(nc4c3)CCCC5)CC2)cc1 | inactive
24 | CN(C(=O)CC(NC(=O)c1ccccc1)(c1ccccc1)c1ccccc1)c1ccccc1 | 10.3 µM (active)
25 | O=C(CN1C(=O)NC(Cc2ccccc2)(Cc2ccccc2)C1=O)NCC1CCCCC1 | 20.6 µM (active)
26 | O=C(Nc1cc(Br)ccc1F)c1nc[nH]c1C(=O)NCc1ccccc1 | inactive
27 | CCn1cc(C(=O)NCCc2ccccc2)c(=O)c2cc(S(=O)(=O)N3CCCCCC3)ccc21 | inactive
